{
  "source": "PubChem BioAssay (NCI)",
  "key": {"[1]": {"assay": "NCI Yeast Anticancer Drug Screen. Data for the rad52 strain (AID 147);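 further: 0% = growth of vehicle-treated control cultures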", "details": "S. cerevisiae rad52 mutant growth inhibition, active compounds read high", "how_it_was_run": "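Inhibition of yeast growth, referenced to vehicle controls, was the measured output for a strain with defective DNA damage repair.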"}, "[2]": {"assay": "NCI Yeast Anticancer Drug Screen. Data for the rad50EPP+ strain (AID 151);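 further: 0% = growth of vehicle-treated control cultures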", "details": "S. cerevisiae rad50 mutant strain, active compounds read high", "how_it_was_run": "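Genetically defined yeast (rad50EPP+, DNA damage repair alteration) is grown with compound, and inhibition of growth is expressed relative to vehicle-treated controls.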"}, "[3]": {"assay": "NCI Yeast Anticancer Drug Screen. Data for the mgt1 strain (AID 153)", "details": "S. cerevisiae mgt1 mutant growth inhibition, active compounds read high", "how_it_was_run": "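In the mgt1 strain, test compounds were added and growth inhibition was determined relative to vehicle-treated controls.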"}, "[4]": {"assay": "NCI Yeast Anticancer Drug Screen. Data for the rad50 strain (AID 155);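 further: 0% = growth of vehicle-only cultures of the same strain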", "details": "S. cerevisiae rad50 strain growth inhibition, active compounds read high", "how_it_was_run": "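Genetically altered yeast (DNA repair pathway); compound treatment; growth inhibition vs vehicle ctrl.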"}, "[5]": {"assay": "NCI Yeast Anticancer Drug Screen. Data for the mec2-1 strain (AID 157)", "details": "S. cerevisiae mec2-1 strain, active compounds read high", "how_it_was_run": "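Each compound was tested on mec2-1 yeast, a strain altered in DNA damage repair or cell cycle control. Growth inhibition is reported relative to vehicle.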"}, "[6]": {"assay": "NCI Yeast Anticancer Drug Screen. Data for the rad14 strain (AID 159);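 further: 0% = growth of vehicle-treated control cultures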", "details": "S. cerevisiae rad14 strain growth inhibition, active compounds read high", "how_it_was_run": "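Test compounds were applied to a repair-deficient yeast strain. Its growth was then compared with that of cultures given vehicle alone, and inhibition was expressed relative to those controls.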"}, "[7]": {"assay": "NCI Yeast Anticancer Drug Screen. Data for the sgs1 mgt1 strain (AID 161);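 further: 0% = growth of cultures given vehicle only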", "details": "S. cerevisiae sgs1 mgt1 strain, active compounds read high", "how_it_was_run": "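Inhibition of yeast growth, normalised to vehicle-treated controls, is reported for a strain bearing genetic alterations in DNA damage repair.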"}, "[8]": {"assay": "NCI Yeast Anticancer Drug Screen. Data for the CLN2oe strain (AID 163);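 further: 0% = growth of vehicle-only control cultures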", "details": "S. cerevisiae CLN2oe strain, active compounds read high", "how_it_was_run": "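First, the altered yeast strain was treated with each compound; second, its growth was measured; finally, inhibition was derived by comparison with vehicle controls.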"}, "[9]": {"assay": "NCI Yeast Anticancer Drug Screen. Data for the cln2 rad14 strain (AID 165);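 further: 0% = growth equal to vehicle treated cultures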", "details": "S. cerevisiae cln2 rad14 strain, active compounds read high", "how_it_was_run": "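Test compounds were added to cln2 rad14 yeast cultures; inhibition of growth was then determined by comparison with vehicle treatment.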"}, "[10]": {"assay": "NCI Yeast Anticancer Drug Screen. Data for the bub3 strain (AID 167)", "details": "S. cerevisiae bub3 mutant strain, active compounds read high", "how_it_was_run": "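Yeast carrying a defined mutation is treated with each compound, and growth is compared with that of vehicle-exposed cells to give inhibition.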"}, "[11]": {"assay": "NCI Yeast Anticancer Drug Screen. Data for the wt2 strain (AID 169);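 further: 0% = growth of vehicle-treated yeast cultures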", "details": "S. cerevisiae wt2 strain growth inhibition, active compounds read high", "how_it_was_run": "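The panel's yeast strains carry defined changes in DNA repair or cell cycle genes. Each strain is grown with compound, and growth loss is scored relative to vehicle.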"}, "[12]": {"assay": "NCI Yeast Anticancer Drug Screen. Data for the mlh1 strain (AID 171);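 further: 0% = growth of vehicle-treated control cultures of the same strain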", "details": "S. cerevisiae mlh1 strain growth inhibition, active compounds read high", "how_it_was_run": "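Inhibition values reflect reduced yeast growth in the presence of compound, referenced to vehicle controls, using a strain chosen for its alteration in DNA repair or cell cycle control.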"}, "[13]": {"assay": "NCI Yeast Anticancer Drug Screen. Data for the sgs1 strain (AID 173);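 further: 0% = growth of vehicle-only control cultures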", "details": "S. cerevisiae sgs1 mutant, active compounds read high", "how_it_was_run": "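Vehicle-treated cultures served as reference for growth inhibition of a yeast strain altered in DNA damage repair or cell cycle control after compound exposure.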"}, "[14]": {"assay": "NCI Yeast Anticancer Drug Screen. Data for the mlh1 rad18 strain (AID 175)", "details": "S. cerevisiae mlh1 rad18 strain growth inhibition, active compounds read high", "how_it_was_run": "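Inhibition values reflect reduced growth of mutant yeast versus vehicle-treated controls following compound exposure; the mutations affect DNA damage repair.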"}, "[15]": {"details": "at 5.0 µM (retest, dose inferred, filed as 0.5)"}, "[16]": {"details": "at 50.0 µM (retest, dose inferred, filed as 5.0)"}},
  "note": "About 79,000 compounds went through this panel and 15% of them were active in at least one assay; those are over-represented in the sample as a whole. Values without a mark were called inactive. Calls of active or inactive are those of the source. No stated cut-off is given here; in the data, active means growth inhibition above about 70%; inactive means the rest.",
  "data": [
    {"smiles": "O=c1ssc2ncccc12", "values": [
      {"measurement": "growth inhibition", "setting": "[1]; at 1.2 µM", "result": 3, "unit": "%"},
      {"measurement": "growth inhibition", "setting": "[1]; at 3.7 µM", "result": 15, "unit": "%"},
      {"measurement": "growth inhibition", "setting": "[1]; at 11.0 µM", "result": "71% (active)"},
      {"measurement": "growth inhibition", "setting": "[1]; at 33.0 µM", "result": "95% (active)"},
      {"measurement": "growth inhibition", "setting": "[1]; at 100.0 µM", "result": "99% (active)"},
      {"measurement": "growth inhibition", "setting": "[2]; at 1.2 µM", "result": -5, "unit": "%"},
      {"measurement": "growth inhibition", "setting": "[2]; at 3.7 µM", "result": 6, "unit": "%"},
      {"measurement": "growth inhibition", "setting": "[2]; at 11.0 µM", "result": 45, "unit": "%"},
      {"measurement": "growth inhibition", "setting": "[2]; at 33.0 µM", "result": "86% (active)"},
      {"measurement": "growth inhibition", "setting": "[2]; at 100.0 µM", "result": "97% (active)"},
      {"measurement": "growth inhibition", "setting": "[3]; at 1.2 µM", "result": -1, "unit": "%"},
      {"measurement": "growth inhibition", "setting": "[3]; at 3.7 µM", "result": 10, "unit": "%"},
      {"measurement": "growth inhibition", "setting": "[3]; at 11.0 µM", "result": 41, "unit": "%"},
      {"measurement": "growth inhibition", "setting": "[3]; at 33.0 µM", "result": "84% (active)"},
      {"measurement": "growth inhibition", "setting": "[3]; at 100.0 µM", "result": "99% (active)"},
      {"measurement": "growth inhibition", "setting": "[4]; at 1.2 µM", "result": 15, "unit": "%"},
      {"measurement": "growth inhibition", "setting": "[4]; at 3.7 µM", "result": 49, "unit": "%"},
      {"measurement": "growth inhibition", "setting": "[4]; [15]", "result": 24, "unit": "%"},
      {"measurement": "growth inhibition", "setting": "[4]; at 11.0 µM", "result": "82% (active)"},
      {"measurement": "growth inhibition", "setting": "[4]; at 33.0 µM", "result": "97% (active)"},
      {"measurement": "growth inhibition", "setting": "[4]; [16]", "result": "99% (active)"},
      {"measurement": "growth inhibition", "setting": "[4]; at 50.0 µM", "result": "97.1% (active)"},
      {"measurement": "growth inhibition", "setting": "[4]; at 100.0 µM", "result": "99% (active)"},
      {"measurement": "growth inhibition", "setting": "[5]; at 1.2 µM", "result": 3, "unit": "%"},
      {"measurement": "growth inhibition", "setting": "[5]; at 3.7 µM", "result": 6, "unit": "%"},
      {"measurement": "growth inhibition", "setting": "[5]; [15]", "result": 14, "unit": "%"},
      {"measurement": "growth inhibition", "setting": "[5]; at 11.0 µM", "result": 29, "unit": "%"},
      {"measurement": "growth inhibition", "setting": "[5]; at 33.0 µM", "result": "83% (active)"},
      {"measurement": "growth inhibition", "setting": "[5]; [16]", "result": "96% (active)"},
      {"measurement": "growth inhibition", "setting": "[5]; at 50.0 µM", "result": "91.2% (active)"},
      {"measurement": "growth inhibition", "setting": "[5]; at 100.0 µM", "result": "97% (active)"},
      {"measurement": "growth inhibition", "setting": "[6]; at 1.2 µM", "result": 7, "unit": "%"},
      {"measurement": "growth inhibition", "setting": "[6]; at 3.7 µM", "result": 14, "unit": "%"},
      {"measurement": "growth inhibition", "setting": "[6]; at 11.0 µM", "result": 49, "unit": "%"},
      {"measurement": "growth inhibition", "setting": "[6]; at 33.0 µM", "result": "97% (active)"},
      {"measurement": "growth inhibition", "setting": "[6]; at 100.0 µM", "result": "99% (active)"},
      {"measurement": "growth inhibition", "setting": "[7]; [15]", "result": 31, "unit": "%"},
      {"measurement": "growth inhibition", "setting": "[7]; [16]", "result": "96% (active)"},
      {"measurement": "growth inhibition", "setting": "[7]; at 50.0 µM", "result": "93.2% (active)"},
      {"measurement": "growth inhibition", "setting": "[8]; at 1.2 µM", "result": -7, "unit": "%"},
      {"measurement": "growth inhibition", "setting": "[8]; at 3.7 µM", "result": 6, "unit": "%"},
      {"measurement": "growth inhibition", "setting": "[8]; at 11.0 µM", "result": 45, "unit": "%"},
      {"measurement": "growth inhibition", "setting": "[8]; at 33.0 µM", "result": "85% (active)"},
      {"measurement": "growth inhibition", "setting": "[8]; at 100.0 µM", "result": "97% (active)"},
      {"measurement": "growth inhibition", "setting": "[9]; [15]", "result": 21, "unit": "%"},
      {"measurement": "growth inhibition", "setting": "[9]; [16]", "result": "90% (active)"},
      {"measurement": "growth inhibition", "setting": "[9]; at 50.0 µM", "result": 49.6, "unit": "%"},
      {"measurement": "growth inhibition", "setting": "[10]; at 1.2 µM", "result": 2, "unit": "%"},
      {"measurement": "growth inhibition", "setting": "[10]; at 3.7 µM", "result": 4, "unit": "%"},
      {"measurement": "growth inhibition", "setting": "[10]; [15]", "result": 23, "unit": "%"},
      {"measurement": "growth inhibition", "setting": "[10]; at 11.0 µM", "result": 36, "unit": "%"},
      {"measurement": "growth inhibition", "setting": "[10]; at 33.0 µM", "result": "87% (active)"},
      {"measurement": "growth inhibition", "setting": "[10]; [16]", "result": "97% (active)"},
      {"measurement": "growth inhibition", "setting": "[10]; at 50.0 µM", "result": "93.2% (active)"},
      {"measurement": "growth inhibition", "setting": "[10]; at 100.0 µM", "result": "98% (active)"},
      {"measurement": "growth inhibition", "setting": "[11]; at 1.2 µM", "result": -6, "unit": "%"},
      {"measurement": "growth inhibition", "setting": "[11]; at 3.7 µM", "result": -4, "unit": "%"},
      {"measurement": "growth inhibition", "setting": "[11]; at 11.0 µM", "result": 15, "unit": "%"},
      {"measurement": "growth inhibition", "setting": "[11]; at 33.0 µM", "result": 57, "unit": "%"},
      {"measurement": "growth inhibition", "setting": "[11]; at 100.0 µM", "result": "98% (active)"},
      {"measurement": "growth inhibition", "setting": "[12]; at 1.2 µM", "result": 9, "unit": "%"},
      {"measurement": "growth inhibition", "setting": "[12]; at 3.7 µM", "result": 20, "unit": "%"},
      {"measurement": "growth inhibition", "setting": "[12]; at 11.0 µM", "result": 56, "unit": "%"},
      {"measurement": "growth inhibition", "setting": "[12]; at 33.0 µM", "result": "95% (active)"},
      {"measurement": "growth inhibition", "setting": "[12]; at 100.0 µM", "result": "99% (active)"},
      {"measurement": "growth inhibition", "setting": "[13]; at 1.2 µM", "result": 4, "unit": "%"},
      {"measurement": "growth inhibition", "setting": "[13]; at 3.7 µM", "result": 12, "unit": "%"},
      {"measurement": "growth inhibition", "setting": "[13]; at 11.0 µM", "result": "72% (active)"},
      {"measurement": "growth inhibition", "setting": "[13]; at 33.0 µM", "result": "96% (active)"},
      {"measurement": "growth inhibition", "setting": "[13]; at 100.0 µM", "result": "99% (active)"},
      {"measurement": "growth inhibition", "setting": "[14]; [15]", "result": 56, "unit": "%"},
      {"measurement": "growth inhibition", "setting": "[14]; [16]", "result": "98% (active)"},
      {"measurement": "growth inhibition", "setting": "[14]; at 50.0 µM", "result": "96.7% (active)"}
    ]}
  ]
}
